Bioassay records as filed in PubChem.
mIDH1 inhibitor = qHTS for Inhibitors of mutant isocitrate dehydrogenase 1 (IDH1): qHTS | Isocitrate dehydrogenase [NADP] cytoplasmic (Homo sapiens), O75874 | IDH1-R132H enzyme, NADPH consumption, diaphorase/resazurin fluorescence | Potency, µM (titrated, usually from 76.6 µM), for the others: at the top dose activity change, negative = inhibition, hits mostly inhibitors | 390,000 tested, 0.093% active | AID 602179, 2012; also: potency is read from the fitted curve at half-maximal effect; nearly all actives have a fitted effect of over 65% in size
Target sequence (O75874 whole entry R132H, stated change not applied): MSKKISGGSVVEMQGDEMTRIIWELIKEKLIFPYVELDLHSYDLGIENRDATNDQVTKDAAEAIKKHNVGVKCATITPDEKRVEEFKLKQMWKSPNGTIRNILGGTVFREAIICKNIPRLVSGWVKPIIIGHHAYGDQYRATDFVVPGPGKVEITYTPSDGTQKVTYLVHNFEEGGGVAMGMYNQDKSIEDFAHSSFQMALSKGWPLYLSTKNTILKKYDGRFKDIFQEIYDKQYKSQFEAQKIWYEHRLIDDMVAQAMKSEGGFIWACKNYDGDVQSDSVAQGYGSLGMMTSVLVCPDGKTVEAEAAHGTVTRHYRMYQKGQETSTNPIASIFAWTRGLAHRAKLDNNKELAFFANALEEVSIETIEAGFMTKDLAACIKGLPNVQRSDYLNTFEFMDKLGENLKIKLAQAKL
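IDH1-R132H (0.5 ug/mL) preincubated 30 min with compound, then NADPH (0.016 mM) and alpha-KG (2 mM) added; 80 min at RT, pH 7.5. Remaining NADPH coupled via diaphorase/resazurin to fluorescence (540/590 nm); concentration-response curves normalized to no-enzyme control.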
Coupling enz = qHTS Assay for Inhibitors of Fructose-1,6-bisphosphate Aldolase from Giardia Lamblia: Coupling assay counterscreen; activity change, negative = inhibition, % at 58.2 µM, hits read low; coupling enzyme system counterscreen, AmpLite Red fluorescence; 290,000 tested, 0.67% active; AID 2472, 2010; in the data active = activity change below about -30%
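Final compound at 57.5 uM, incubated 10 min at RT with coupling enzyme reagent (glyceraldehyde-3-phosphate), then 20 min with substrate and AmpLite Red detection. Fluorescence read at 525/598 nm; tests interference with the coupling assay, not aldolase inhibition.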
rTrxR1 inhibitor = qHTS Assay for Inhibitors of Mammalian Selenoprotein Thioredoxin Reductase 1 (TrxR1): qHTS. Potency, µM (doses to about 114 µM), for the others: at the highest dose activity change, negative = inhibition, most hits filed as inhibitors. recombinant rTrxR1, NADPH fluorescence consumption, selenite substrate. AID 588453, 2011. 390,000 tested, 1% active; also: potency is read from the fitted curve at half-maximal effect; nearly all actives have a fitted effect of over 65% in size
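Rat TrxR1 (90 nM in the dispensed reagent) was pre-reduced with 400 uM NADPH for 5 min at room temperature, then incubated with compound for 15 min. After 400 uM selenite was added, NADPH fluorescence (Ex 340/Em 450 nm) was followed for 8 min.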
TrxR1 substrate = qHTS Assay for Substrates of Mammalian Selenoprotein Thioredoxin Reductase 1 (TrxR1): qHTS | purified TrxR1 substrate turnover, NADPH consumption readout | 390,000 tested, 0.01% active | AID 588456, 2011 | Thioredoxin reductase 1, cytoplasmic (Rattus norvegicus), O89049 | Potency, µM (highest dose often 114 µM), for the others: at the top dose activity change, negative = substrate turnover; also: potency is read from the fitted curve at half-maximal effect; nearly all actives have a fitted effect of over 50% in size
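Rat TrxR1, dispensed at 90 nM, was prereduced with 400 uM NADPH (final) for 5 min at ~22 deg C, then incubated with compound 15 min before 400 uM selenite. A first-read NADPH fluorescence drop versus no-compound background flagged substrates.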
Eya2 inh = qHTS Assay for Inhibitors of the Phosphatase Activity of Eya2; Protein phosphatase EYA2 (Homo sapiens), O00167; Potency, µM (top dose mostly 76.9 µM), for inactives: top-dose activity, negative = inhibition, actives largely listed as inhibitors; 330,000 tested, 0.006% active; recombinant Eya2, OMFP fluorescence dephosphorylation (OMFP is methylfluorescein phosphate); AID 488837, 2010; also: potency is read from the fitted curve at half-maximal effect
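Eya2 (0.2 uM) preincubated 10 min at ambient with compound, then OMFP substrate added at 50 uM; 10 min reaction in 50 mM HEPES pH 7.5, 50 mM NaCl, 5 uM MgCl2, 0.05% BSA, 1 mM DTT. Fluorescence read at Ex 485/Em 525 nm.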
Numbers without * were called inactive; u = inconclusive; x = not tested or not shown; ! = repeats disagree; [ ] = another dose, or the depositor's remark. In the library only some 1.5% were active in any assay of this set; here they are far more common. Unless noted, calls follow the shape of the dose curve; as a rule, active = well fitted curve in the direction sought with a large enough effect; inconclusive = small, poorly fitted or top-dose-only effect, or another doubt; inactive = no such curve, though single readings can be large; an effect the other way counts as inactive or inconclusive. % is scaled to controls: 0 for no effect and ±100 for the full control effect.

SMILES | mIDH1 inhibitor | Coupling enz | rTrxR1 inhibitor | TrxR1 substrate | Eya2 inh
O=C(O)CCCN1C(=O)/C(=C\c2ccco2)SC1=S | -8% | -9 | 22µM* | 7%[57.1 µM] | 4%
O=C(CSc1ccc2nnc(-c3ccccn3)n2n1)NCc1ccco1 | 1% | -6 | 45µM* | 14% | 0%
CN(C)/C=N/c1c(C#N)cnn1-c1ccc(F)c(Cl)c1 | x | 2 | x | x | x
Cc1[nH]c2ccccc2c1C(=O)C(C)Sc1nc2ccccc2c(=O)n1Cc1cccnc1 (centres undefined) | x | x | 13% | 4% | x
CCCCn1c(SCC(=O)N2CCCC2)nnc1-c1ccccc1 | 0% | 0 | 89µM* | -19% | 14%
CC(C)(C)n1ncc2c(=O)n(Cc3ccc([S+](=O)([O-])N4CCOCC4)cc3)cnc21 | x | x | -10% | -3% | x
CCC(C)NC(=O)c1cc(Sc2cccc(Cl)c2)nc2ccccc12 (centres undefined) | 10% | x | 5%[57.1 µM] | 3%[57.1 µM] | x
Nc1ccc(Nc2ccccc2N)cc1 | 13% | -31* | u | 0%[57.1 µM] | 1%
OCCn1c(CSc2nnc(-c3ccco3)n2-c2ccccc2)nc2ccc(Cl)cc21 | 9% | 5 | 20µM* | 6% | -12%
O=C(OCn1ncc(Br)c(Br)c1=O)c1ccc(F)cc1 | -5% | -1 | 1.8µM* | 13% | -13%
CC1C/C(=C/c2ccccn2)C(=O)/C(=C/c2ccccn2)C1 (centres undefined) | 6% | -1 | u | 5%[57.1 µM] | -4%
CC1CC=CC2C1C(=O)N(Cc1ccccc1)C2c1cccc([N+](=O)[O-])c1 (centres undefined) | x | 3 | 3% | -4% | x
CN(Cc1ccccc1)C(=O)c1nc[nH]c1C(=O)N1CCc2ccccc2C1 | -11% | x | 40µM* | 1% | 0%
Cc1cccc(NC(=O)CSc2nnc(-c3ccco3)c(-c3ccco3)n2)c1 | 0% | -5 | 8.9µM* | -5% | -1%
O=C1C(Cl)=C(Nc2ccc3cn[nH]c3c2)C(=O)c2ccccc21 | -2% | -36* | u | u | 4%
Cc1ccc(C(=O)N/C(=C\c2ccc(-c3ccccc3[N+](=O)[O-])o2)C(=O)NCCN(C)C)cc1 | 6% | -42* | 14µM* | 1% | 5%
O=C(NCC1CC1)c1ccc2nc(-c3ccoc3)c(-c3ccoc3)nc2c1 | x | x | 0% | 7%[0.0914 µM] | x
Cc1ccc(OCC(=O)N/N=C/C=C/c2ccco2)cc1C | 3% | -4 | 40µM* | -12% | -5%
CC(=O)c1cc2ccccc2c2ccccc12 | x | x | 4% | -3% | x
Cc1cc(=O)oc2c(O)c(O)ccc12 | 10% | -36* | 2% | 2% | x
Cc1cc2cc(CNC(=O)c3ccc(Br)o3)ccc2n1C | 0% | -24 | 8.9µM* | 10%[57.1 µM] | 1%
COC(=O)c1sc(NC(=O)c2ccc([N+](=O)[O-])o2)c(C#N)c1C | 3% | 17 | 14µM* | u | -2%
Cc1cc(Cl)ccc1OCCCC(=O)N/N=C/c1cccc([N+](=O)[O-])c1 | 25% | -36* | 7% | 4% | 2%
Cc1ccc2nc(-c3cccc(S(=O)(=O)N(C)C)c3)cn2c1 | 19% | -32* | 17%[57.1 µM] | -19%[57.1 µM] | 8%
CC1(C)CC(=O)C(C(c2ccncc2)C2C(=O)CC(C)(C)CC2=O)C(=O)C1 | 0% | 1 | -9%[57.1 µM] | -23%[57.1 µM] | -2%
SMILES | mIDH1 inhibitor | Coupling enz | rTrxR1 inhibitor | TrxR1 substrate | Eya2 inh
Oc1ccc(NCc2cccc(OCc3ccccc3)c2)cc1 | 9% | -30* | 7%[57.1 µM] | 0% | -8%
COc1cccc([C@@H]2Oc3ccc(Br)cc3C(=O)[C@H]2OC(=O)NS(=O)(=O)c2ccc(F)cc2)c1 | x | -1 | x | x | x
CCOC(=O)/C=C1\CN(Cc2cc(OC)c(OC)c(OC)c2)S(=O)(=O)c2ccccc21 | -6% | 0 | 0%[57.1 µM] | -7% | -14%
COc1ccc(Cn2c(SCC#N)nc3ccc(N4CCOCC4)cc3c2=O)cc1 | 4% | -28 | 16%[57.1 µM] | -7%[57.1 µM] | 1%
Cc1ccccc1-c1nc2c(=O)n(C)c(=O)nc-2n(C)n1 | x | x | 14µM* | 13µM* | x
O=C1CC(c2ccccc2)Cc2[nH]c(=O)c(C(=O)O)cc21 (centres undefined) | x | x | 14%[0.0914 µM] | 8%[0.0914 µM] | x
CN(C)c1ccc(/C=C/c2nc3ccccc3o2)cc1 | x | x | -13% | 4% | x
O=C1CC(N(O)C2CC(=O)N(Cc3ccccc3)C2=O)C(=O)N1Cc1ccccc1 (centres undefined) | 3% | -1 | u | 10%[57.1 µM] | -1%
CCOC(=O)/C=C1\CN(Cc2cc(OC)c(OC)c(OC)c2)S(=O)(=O)c2ccc(C(F)(F)F)cc21 | 12% | -3 | 50µM*! | 0%[57.1 µM] | -18%
COc1ccc(/C=C/c2sc3ccccc3[n+]2CCCCI)cc1OC | x | x | u | -17% | x
COc1cccc(N=Cc2nc(-c3ccccc3)oc2OC(C)=O)c1 | -1% | -2 | -65% | 7%[11.4 µM] | 3%
Cc1ccc(S(=O)(=O)c2c(N)n(CCCN(C)C)c3nc4ccccc4nc23)cc1 | -8% | 3 | -2% | 176% | 3%
O=P1(O)Oc2c(c(-c3ccccc3)cc3ccc4ccccc4c23)-c2c(-c3ccccc3)cc3ccc4ccccc4c3c2O1 | x | 3 | x | x | x
CC(=O)Oc1c(C)cc(O)c2ccccc12 | x | -32* | x | x | 9%
C#CCN1C(=O)C(O)(CC(=O)/C=C/c2ccco2)c2ccccc21 (centres undefined) | 6% | 0 | 40µM* | -5% | 4%
O=c1c(Cl)c(Cl)cnn1-c1ccccc1 | 8% | -5 | 14µM* | 5% | -14%
O=C1C(=O)c2ccccc2C([O-])=C1[n+]1ccccc1 | 17% | -11 | -3% | -6% | 12%
CNC(=O)c1c(C)[nH]c(=S)c(C#N)c1-c1ccco1 | -6% | -2 | 13µM* | 1% | -6%
N#CC1=C(N)C2=CCCC[C@H]2[C@H](c2ccccc2)C1(C#N)C#N | 23µM* | -3 | u | -1% | -11%
O=C(CCCC(=O)N1CCN(c2ccc([N+](=O)[O-])cc2)CC1)c1ccccc1 | 1% | 0 | -12% | -10% | -3%
C(=Nc1cccnc1)c1ccnc2ccccc12 | x | x | 9% | 103% | x
Cc1cc2c(N)cccc2nn1 | 23% | -37* | 24% | -14% | -11%
COc1ccc(CCN(C)C(=O)COC(=O)/C=C/c2ccc(C)o2)cc1OC | 3% | x | 16µM* | -14% | 17%
